Measured values: PubChem BioAssay (EPA / NIEHS)
The source made the active and inactive calls. Rule for the calls: active = hit-call score of the fitted dose curve at least 0.9, where 1 is the maximum; inactive = score below 0.9.

assay: ATG_GRE_CIS: Attagene CIS-FACTORIAL HepG2 Assay for human Glucocorticoid Response Elements (GRE) (AID 2282947); conditions: HepG2 GRE cis-reporter, Attagene multiplex mRNA; actives raise or lower the signal
Method: ATG_CIS is a cell-based, multiplexed-readout assay that uses HepG2, a human liver cell line, with measurements taken at 24 hours after chemical dosing in a 24-well plate.ATG_GRE_CIS is one of 52 assay component(s) measured or calculated from the ATG_CIS assay. It is designed to make measurements of mRNA induction, a form of inducible reporter, as detected with fluorescence intensity signals by Reverse transcription polymerase chain reaction (RT-PCR) and Capillary electrophoresis technology.Data from the assay component ATG_GRE_CIS was analyzed into 1 assay endpoint. This assay endpoint, ATG_GRE_CIS, was analyzed with bidirectional fitting relative to DMSO as the negative control and baseline of activity. Using a type of inducible reporter, measures of mRNA for gain or loss-of-signal activity can be used to understand the reporter gene at the transcription factor-level as they relate to the gene NR3C1. Furthermore, this assay endpoint can be referred to as a primary readout, because this assay has produced multiple assay endpoints where this one serves a reporter gene function. To generalize the intended target to other relatable targets, this assay endpoint is annotated to the nuclear receptor intended target family, where the subfamily is steroidal.
Human liver HepG2 cells are transiently transfected with multiple reporter transcription units (MRTUs) in 6-well plates using FuGene 6 reagent (Roche; 3 ml FuGene/1 mg DNA). The MRTU constructs are regulated by a cis-regulating element (promoter). […] A major difference between the CIS and TRANS system is that in CIS activities of endogenous TFs are measured, whereas the TRANS assay evaluates changes in activities of exogenous, chimeric NR-Gal4 proteins. […] At the end of 24 hour incubation, total RNA was isolated using TriZol reagent (Invitrogen). The isolated RNA is then reverse-transcribed using oligo(dT) primer and Mo-MLV reverse transcriptase (Invitrogen) with DNAse I (Ambion) treatment for 30 min. The one-tenth of the produced cDNA was amplified by PCR using Taq DNA polymerase (Invitrogen) and two reporter sequence-specific primers. The PCR products were fluorescently labeled by primer extension with 6-arboxyfluorescein (6-FAM) 5'-labeled reporter sequence-specific primer (2 min at 95 C, 20 s at 68 C and 10 min at 72 C) and these products were digested with 5U of HpaI (New England Biolabs) for 2h at 37 C. The fragments were purified using Qiaquick PCR columns (Qiagen), analyzed on an ABI 3130xL genetic analyzer (Applied Biosystems) with peak positions identified by using a set of X-rhodamine (ROX)-labeled MapMarker1000 molecular weight standards (BioVentures). The raw capillary electrophoresis data was processed using Attagraph software (Attagene).

| Structure (SMILES) | outcome | AC50 |
| --- | --- | --- |
| O=Cc1cccc(Oc2ccccc2)c1 | inactive |  |
| Clc1nc(Cl)nc(Cl)n1 | inactive |  |
| CC(=O)c1cc(C(C)(C)C)cc2c1CCC2(C)C |  | 73.9 µM (active) |
| c1cc[c]([Hg][c]2ccccc2)cc1 | inactive |  |
| COP(=S)(OC)Oc1c(Cl)cc(C)cc1Cl | inactive |  |
| Cl/C=C/Cl | inactive |  |
| CC(=[OH+])/C=C(/C)[O-].CC(=[OH+])/C=C(/C)[O-].CC(=[OH+])/C=C(/C)[O-].[Fe] | inactive |  |
| Cl/C=C\C[N+]12CN3CN(CN(C3)C1)C2 | inactive |  |
| O=P(O)(O)CN(CP(=O)(O)O)CP(=O)(O)O | inactive |  |
| CCCCCCCCc1ccc(O)cc1 | inactive |  |
| COC[C@H](C)N(C(=O)CCl)c1c(C)csc1C | inactive |  |
| O=C(OC1CCCCC1)c1ccccc1C(=O)OC1CCCCC1 | inactive |  |
| CN(CCCC(=O)c1cccnc1)N=O | inactive |  |
| O=C(Nc1ccc2[nH]ccc2c1)c1cc2cc(F)ccc2n1Cc1cccc(F)c1 |  | 17.6 µM (active) |
| COc1ccc(C=O)cc1 | inactive |  |
| C=CC(=O)N(C)C | inactive |  |
| CCC1(c2ccc(N)cc2)CCC(=O)NC1=O (stereo not given) | inactive |  |
| CCC[CH2][Sn]([CH2]CCC)([CH2]CCC)[O]C(=O)c1ccccc1 | inactive |  |
| CC(C)CCCCCCOC(=O)c1ccccc1C(=O)OCCCCCCC(C)C | inactive |  |
| C[C@H]1O[C@@H](O[C@H]2[C@@H](O)C[C@H](O[C@H]3[C@@H](O)C[C@H](O[C@H]4CC[C@@]5(C)[C@H](CC[C@@H]6[C@@H]5CC[C@]5(C)[C@@H](C7=CC(=O)OC7)CC[C@]65O)C4)O[C@@H]3C)O[C@@H]2C)C[C@H](O)[C@@H]1O |  | 0.123 µM (active) |

| Structure (SMILES) | outcome | AC50 |
| --- | --- | --- |
| O=C1C(Cl)=C(Cl)C(=O)c2ccccc21 | inactive |  |
| CCSC(C)CC1CC(=O)C(C(CC)=NOC/C=C/Cl)=C(O)C1 (stereo not given) | inactive |  |
| COC(=O)Cc1ccccc1 | inactive |  |
| C=C(C)C(=O)[O][Sn]([CH2]CCC)([CH2]CCC)[CH2]CCC | inactive |  |
| CCOC(=O)Nc1cccc(OC(=O)Nc2ccccc2)c1 | inactive |  |
| O=c1[nH]c(=O)[nH]c(=O)[nH]1 | inactive |  |
| C[C@]12CCC(=O)C[C@@H]1CC[C@@H]1[C@@H]2CC[C@]2(C)[C@@H](O)CC[C@@H]12 | inactive |  |
| CC(C#N)CCC#N (stereo not given) | inactive |  |
| CCc1ccccc1N | inactive |  |
| ClC(Cl)=C(Cl)C(Cl)=C(Cl)Cl |  | 165 µM (active) |
| CCC(C)(C)c1ccc(O)c(C(C)(C)CC)c1 | inactive |  |
| ClCc1ccccn1 | inactive |  |
| CC(C)(c1ccc(OCC2CO2)cc1)c1ccc(OCC2CO2)cc1 (stereo not given) | inactive |  |
| CC(=[OH+])/C=C(/C)[O-].CC(=[OH+])/C=C(/C)[O-].CC(=[OH+])/C=C(/C)[O-].[Al] | inactive |  |
| C1CCC(NC2CCCCC2)CC1 | inactive |  |
| CCc1ccccc1C | inactive |  |
| CC(C)(C)CC(C)(C)c1ccc(O)cc1 | inactive |  |
| CNC(=O)O/N=C/C(C)(C)S(C)=O (stereo not given) | inactive |  |
| Nc1ccc(Cl)cc1C(=O)c1ccccc1 | inactive |  |
| C=CC#N | inactive |  |
